Measured values from PubChem BioAssay (EPA / NIEHS).
Calls of active or inactive are those of the source. Rule for the calls: active = hit-call score of the fitted dose curve at least 0.9, where 1 is the maximum; inactive = score below 0.9.

Tests used:
[1] = read-out: Vascular endothelial growth factor receptor 2 (Homo sapiens) (UniProt P35968); test: BSK_4H_VEGFRII: BioMAP Diversity Plus: 4H Assay for Vascular endothelial growth factor receptor 2 (VEGFR2) Biomarker Activity (AID 2283031); conditions: primary human endothelial cells (HUVEC); actives raise or lower the signal;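 for AC50: cell-surface VEGFR2 protein level quantified by ELISA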
Procedure, shortened: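 Primary human umbilical vein endothelial cells in the BioMAP 4H system were dosed with test chemical, and 24 h later VEGFRII was measured by ELISA. Activity was fitted bidirectionally against DMSO as negative control and baseline.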

[2] = read-out: Human Leukocyte Antigen - DR isotype (HLADR), HLA-DRA (gene 3122); test: BSK_BE3C_HLADR: BioMAP Diversity Plus: BE3C Assay for Human Leukocyte Antigen - DR isotype (HLADR) Biomarker Activity (AID 2283032); conditions: primary human bronchial epithelial cells; actives raise or lower the signal
Procedure, shortened: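 Signal came from an ELISA for HLA-DR in human bronchial epithelial primary cells harvested 24 h after treatment; gain- and loss-of-signal fitting used DMSO controls as reference.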

[3] = read-out: Vascular cell adhesion molecule 1 (VCAM1), VCAM1 (gene 7412); test: BSK_4H_VCAM1: BioMAP Diversity Plus: 4H Assay for Vascular cell adhesion molecule 1 (VCAM1) Biomarker Activity (AID 2283033); conditions: primary human endothelial cells (HUVEC); actives raise or lower the signal
Procedure, shortened: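 Endpoint derived from bidirectional fitting against DMSO controls of VCAM-1 ELISA signal in umbilical vein endothelial cells sampled at 24 h following treatment.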

[4] = read-out: Interferon-gamma inducible Protein 10 (IP10), CXCL10 (gene 3627); test: BSK_BE3C_IP10: BioMAP Diversity Plus: BE3C Assay for Interferon-gamma inducible Protein 10 (IP10) Biomarker Activity (AID 2283034); conditions: primary human bronchial epithelial cells; actives raise or lower the signal
Procedure, shortened: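 Using primary human bronchial epithelial cultures, the assay captures IP-10 by ELISA one day (24 h) after exposure. Parallel SRB staining of total protein flags overt cytotoxicity. Fits run bidirectionally relative to DMSO.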

[5] = read-out: Monokine induced gamma interferon (MIG), CXCL9 (gene 4283); test: BSK_BE3C_MIG: BioMAP Diversity Plus: BE3C Assay for Monokine induced gamma interferon (MIG) Biomarker Activity (AID 2283035); conditions: primary human bronchial epithelial cells; actives raise or lower the signal
Procedure, shortened: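 MIG level was determined by ELISA after 24 h chemical treatment of primary human bronchial epithelial cells. Values were fitted bidirectionally with DMSO as the negative control and activity baseline.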

[6] = read-out: Transforming growth factor beta 1 (TGFb1), TGFB1 (gene 7040); test: BSK_BE3C_TGFb1: BioMAP Diversity Plus: BE3C Assay for Transforming growth factor beta 1 (TGFb1) Biomarker Activity (AID 2283036); conditions: primary human bronchial epithelial cells; actives raise or lower the signal
Procedure, shortened: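 In this human primary bronchial epithelial system, an ELISA quantified TGF-b1 one day after dosing. Endpoint changes in either direction were fitted relative to DMSO.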

[7] = read-out: Plasminogen activator inhibitor-1 (PAI1), SERPINE1 (gene 5054); test: BSK_BE3C_PAI1: BioMAP Diversity Plus: BE3C Assay for Plasminogen activator inhibitor-1 (PAI1) Biomarker Activity (AID 2283037); conditions: primary human bronchial epithelial cells; actives raise or lower the signal
Procedure, shortened: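 PAI-1 biomarker levels in treated human bronchial epithelial cells are determined by ELISA at 24 h. Both increases and decreases relative to DMSO are fitted.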

[8] = read-out: urokinase plasminogen activator (uPA), PLAU (gene 5328); test: BSK_BE3C_uPA: BioMAP Diversity Plus: BE3C Assay for urokinase plasminogen activator (uPA) Biomarker Activity (AID 2283038); conditions: primary human bronchial epithelial cells; actives raise or lower the signal
Procedure, shortened: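 Human primary bronchial epithelial cells were exposed to chemical for 24 h, then uPA levels were measured by ELISA. Responses were fitted bidirectionally against DMSO as negative control and baseline. Parallel SRB staining of total protein gauged overt cytotoxicity.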

[9] = read-out: Urokinase-type plasminogen activator receptor (uPAR), PLAUR (gene 5329); test: BSK_BE3C_uPAR: BioMAP Diversity Plus: BE3C Assay for Urokinase-type plasminogen activator receptor (uPAR) Biomarker Activity (AID 2283039); conditions: primary human bronchial epithelial cells; actives raise or lower the signal
Procedure, shortened: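 A uPAR ELISA serves as the readout, taken 24 h after treating primary human bronchial epithelial cells. Responses in either direction are fitted against DMSO, which defines baseline activity.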

[10] = read-out: Interleukin-6 (IL6), IL6 (gene 3569); test: BSK_CASM3C_IL6: BioMAP Diversity Plus: CASM3C Assay for Interleukin-6 (IL6) Biomarker Activity for (AID 2283040); conditions: primary human coronary artery smooth muscle cells; actives raise or lower the signal
[11] = read-out: Tissue plasminogen activator (tPA), PLAT (gene 5327); test: BSK_BE3C_tPA: BioMAP Diversity Plus: BE3C Assay for Tissue plasminogen activator (tPA) Biomarker Activity (AID 2283041); conditions: primary human bronchial epithelial cells; actives raise or lower the signal
Procedure, shortened: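 Bidirectional curve fitting relative to DMSO defined activity, with tPA detected by ELISA in chemically treated human bronchial epithelial primary cells at 24 hours.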

[12] = read-out: Interleukin-8 (IL8), CXCL8 (gene 3576); test: BSK_CASM3C_IL8: BioMAP Diversity Plus: CASM3C Assay for Interleukin-8 (IL8) Biomarker Activity (AID 2283042); conditions: primary human coronary artery smooth muscle cells; actives raise or lower the signal;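 note: IL-8 protein level quantified by ELISA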
[13] = read-out: Human Leukocyte Antigen - DR isotype (HLADR), HLA-DRA (gene 3122); test: BSK_CASM3C_HLADR: BioMAP Diversity Plus: CASM3C Assay for Human Leukocyte Antigen - DR isotype (HLADR) Biomarker Activity (AID 2283043); conditions: primary human coronary artery smooth muscle cells; actives raise or lower the signal;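 note: cell-surface HLA-DR protein level quantified by ELISA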
[14] = read-out: Macrophage colony-stimulating factor (MCSF), CSF1 (gene 1435); test: BSK_CASM3C_MCSF: BioMAP Diversity Plus: CASM3C Assay for Macrophage colony-stimulating factor (MCSF) Biomarker Activity (AID 2283044); conditions: primary human coronary artery smooth muscle cells; actives raise or lower the signal;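 note: M-CSF protein amount quantified by ELISA after 24 h exposure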
[15] = read-out: Low-density lipoprotein receptor (LDLR), LDLR (gene 3949); test: BSK_CASM3C_LDLR: BioMAP Diversity Plus: CASM3C Assay for Low-density lipoprotein receptor (LDLR) Biomarker Activity (AID 2283045); conditions: primary human coronary artery smooth muscle cells; actives raise or lower the signal;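 note: LDLR protein level on the cell surface quantified by ELISA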
[16] = read-out: Monocyte Chemoattractant Protein-1 (MCP1), CCL2 (gene 6347); test: BSK_CASM3C_MCP1: BioMAP Diversity Plus: CASM3C Assay for Monocyte Chemoattractant Protein-1 (MCP1) Biomarker Activity (AID 2283046); conditions: primary human coronary artery smooth muscle cells; actives raise or lower the signal;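 note: MCP-1 level quantified by ELISA 24 h after dosing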
[17] = BSK_CASM3C_Proliferation: Cell Proliferation Assessment in the BioMAP Diversity Plus: CASM3C Assay (AID 2283047); conditions: primary human coronary artery smooth muscle cells;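 note: sulforhodamine B total protein stain as relative cell number at 560 nm; sub-confluent cells exposed 48 h before staining; fitted both ways against DMSO so gain or loss of cell number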
[18] = read-out: Monokine induced gamma interferon (MIG), CXCL9 (gene 4283); test: BSK_CASM3C_MIG: BioMAP Diversity Plus: CASM3C Assay for Monokine induced gamma interferon (MIG) Biomarker Activity (AID 2283048); conditions: primary human coronary artery smooth muscle cells; actives raise or lower the signal
[19] = read-out: serum amyloid A (SAA), SAA1 (gene 6288); test: BSK_CASM3C_SAA: BioMAP Diversity Plus: CASM3C Assay for serum amyloid A (SAA) Biomarker Activity (AID 2283049); conditions: primary human coronary artery smooth muscle cells; actives raise or lower the signal;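 note: SAA protein level quantified by ELISA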
[20] = BSK_CASM3C_SRB: Viability Assessment in the BioMAP Diversity Plus: CASM3C Assay (AID 2283050); conditions: primary human coronary artery smooth muscle cells

Measured: AC50

O=c1[nH]sc2ccccc12
active: [2] 28.1 µM | [3] 7.17 µM | [4] 28 µM | [5] 32.3 µM | [6] 20 µM | [7] 37.2 µM | [8] 33.6 µM | [9] 35 µM | [10] 8.69 µM | [11] 11 µM | [12] 14.6 µM | [13] 5.36 µM | [14] 14.9 µM | [15] 12.7 µM | [16] 13.1 µM | [17] 1.89 µM | [18] 10.7 µM | [19] 20.4 µM | [20] 17.3 µM
inactive: [1]

CCCCCc1ccc(N)cc1
active: [9] 5.56 µM
not listed: [2]
inactive: all other assays above

O=C(O)c1ccccc1-n1cc(C(=O)O)c(=O)c2cc(Nc3c(F)cc(F)cc3Cl)c(Cl)cc21
not listed: [8]
inactive: all other assays above

Cc1cc2c(cc1C(F)(F)F)N(C(=O)Nc1ccc(Oc3cccnc3C)nc1)CC2
active: [2] 5.03 µM | [4] 13.1 µM | [13] 16.6 µM | [14] 30.6 µM | [15] 3.81 µM | [16] 28.3 µM | [17] 13.8 µM | [20] 26.3 µM
not listed: [8]
inactive: all other assays above

CN(C)c1ccc(C(=C2C=CC(=[N+](C)C)C=C2)c2ccc(N(C)C)cc2)cc1
active: [1] 0.148 µM | [2] 1.28 µM | [3] 5.55 µM | [4] 5.52 µM | [5] 6.32 µM | [6] 0.73 µM | [7] 0.228 µM | [9] 5.52 µM | [10] 6.61 µM | [12] 5.56 µM | [13] 7.11 µM | [14] 6.36 µM | [15] 5.4 µM | [16] 1.07 µM | [17] 2.06 µM | [18] 8.07 µM | [19] 0.822 µM | [20] 7.66 µM

CCCOC(=O)c1cc(O)c(O)c(O)c1
active: [3] 2.01 µM | [17] 6.82 µM
inactive: all other assays above
